# Screens (PubChem BioAssay)
# RORgamma inh = blocks mouse ROR gamma transcriptional activity | Drosophila S2 Gal4-RORgamma UAS-luciferase reporter, 20 h | Potency, µM (top dose mostly 53.6 µM), hits mostly inhibitors | P51450 | 310,000 tested, 5.4% active | AID 2551; also: nearly all actives have a fitted effect of over 60% in size
# Target sequence (P51450 whole entry, looked up, the tested form may be a part): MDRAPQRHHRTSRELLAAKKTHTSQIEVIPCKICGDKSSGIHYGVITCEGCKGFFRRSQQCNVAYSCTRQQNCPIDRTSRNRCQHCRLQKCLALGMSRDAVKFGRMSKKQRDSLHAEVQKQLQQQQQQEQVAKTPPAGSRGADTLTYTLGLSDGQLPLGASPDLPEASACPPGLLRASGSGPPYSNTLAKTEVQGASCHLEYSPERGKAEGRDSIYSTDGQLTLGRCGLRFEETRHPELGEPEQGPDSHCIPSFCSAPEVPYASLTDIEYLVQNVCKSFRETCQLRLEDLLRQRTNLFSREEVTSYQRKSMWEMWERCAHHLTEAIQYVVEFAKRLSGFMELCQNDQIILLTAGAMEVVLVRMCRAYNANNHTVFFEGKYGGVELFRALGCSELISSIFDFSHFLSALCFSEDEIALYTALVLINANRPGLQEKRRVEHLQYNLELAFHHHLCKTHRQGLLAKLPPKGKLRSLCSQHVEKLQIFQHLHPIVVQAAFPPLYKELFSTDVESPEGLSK
#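 Drosophila Schneider cells stably carrying a metallothionein-driven Gal4 DBD–ROR gamma fusion and a UAS-Photinus luciferase reporter were exposed to compound for 1 hr, then induced with copper sulfate (700 uM final) for 20 hr at ambient temperature before luminescence reading.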
# KB-V1 cytotox = KB-V1 MDR subline cytotoxicity; KB-V1 MDR cells viability, CellTiter-Glo, 72 h; Potency, µM (top dose mostly 46.1 µM), hits mostly cytotoxic; 400,000 tested, 3.4% active; also: nearly all actives have a fitted effect of over 60% in size
#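 Compound-treated KB-V1 multidrug-resistant cells, 72 h, 37 degrees C; viability by CellTiter-Glo. Fitted qHTS curves give the values.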
# SW480 rerep = induces DNA re-replication in SW480 colon adenocarcinoma cells; SW480 DNA re-replication, Hoechst DNA content imaging, 48 h; Potency, µM (highest dose often 46.1 µM), hits mostly activators; 340,000 tested, 1.8% active; AID 624297; also: nearly all actives have a fitted effect of over 55% in size
#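 Per well, 250 cells were exposed to pinned compound for 48 hr. Nuclear DNA was visualised with Hoechst (40 min, 37 C) and total object intensity recorded by fluorescence scanning.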
# MCF10A rerep = DNA re-replication induction in MCF 10a cells; 350,000 tested, 2.9% active; MCF 10A DNA re-replication, Hoechst nuclear intensity, 48 h; Potency, µM (series often up to 46.1 µM), most hits filed as activators; also: nearly all actives have a fitted effect of over 50% in size
# Gal4-VP16 FLuc = counter-screen for ROR gamma inhibitors: Gal4-VP16 reporter. Drosophila S2 Gal4-VP16 UAS-luciferase, luminescence, 20 h. Potency, µM (titrated, usually from 53.6 µM), most hits filed as inhibitors. 310,000 tested, 3.5% active. AID 2546;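 also: Gal4-VP16 expression switched on by copper sulfate through the metallothionein promoter; nearly all actives have a fitted effect of over 50% in size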
# KB-3-1 cytotox = KB-3-1 parental cell cytotoxicity; 400,000 tested, 1.4% active; KB-3-1 viability, CellTiter-Glo ATP luminescence, 72 h; Potency, µM (titrated, usually from 46.1 µM), hits mostly cytotoxic; also: nearly all actives have a fitted effect of over 60% in size
#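 Viability of parental KB-3-1 cells, measured by CellTiter-Glo luminescence, followed a 72 h incubation at 37 °C with pinned compounds in phenol-red-free DMEM containing 10% FBS.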
# Hits are given with their value; – = inactive; ? = inconclusive; · = no result shown; [ ] = another dose, or the depositor's remark. Compounds with a hit are over-represented: about 10% of the library has one in this group of screens. Calls follow the shape of the dose curve; as a rule, active = well fitted curve in the direction sought with a large enough effect; inconclusive = small, poorly fitted or top-dose-only effect, or another doubt; inactive = no such curve, though single readings can be large; an effect the other way counts as inactive or inconclusive.
SMILES,RORgamma inh,KB-V1 cytotox,SW480 rerep,MCF10A rerep,Gal4-VP16 FLuc,KB-3-1 cytotox
CCS(=O)(=O)Nc1cccc(C2=NN(C(=O)c3ccco3)C(c3ccco3)C2)c1 (configuration not stated),–,–,13µM,13µM,–,8.2µM
CC(C)Oc1ccc(CNC(=O)C2COc3ccccc3C2)cc1 (configuration not stated),·,–,·,·,·,–
C=C1C(=O)OC2C1CCC(C)C1C=CC(=O)C12C (configuration not stated),·,?,6.5µM,2.1µM,·,?
CSc1ncc(Cl)c(C(=O)Nc2cccc3ccccc23)n1,–,–,?,–,–,–
CCOC(=O)c1nn(-c2ccc(OCC)cc2)c2nc(CC(C)C)c(C#N)c(=O)n12,–,?,–,–,–,–
COc1ccc(C(=O)NCCSc2ccccn2)cc1,13µM,–,–,–,?,–
O=C(Nc1ccc(C(=O)O)cc1)/C(=C\C=C\c1ccccc1)NC(=O)c1ccccc1Br,?,–,–,?,?,–
CC(C)c1ccc(OCC(=O)Nc2ccc(S(=O)(=O)Nc3ncccn3)cc2)cc1,·,–,·,·,·,–
COc1ccc(C)cc1NCc1cccc(OC)c1OC,18µM,?,–,–,–,–
Cc1ccc(S(=O)(=O)N2CCOCC2)cc1C(=O)Nc1nc2ccccc2[nH]1,15.8µM,–,–,?,17.8µM,–
O=C(/C=C/c1ccccc1F)c1cccc([N+](=O)[O-])c1,?,–,–,21µM,?,–
O=C(/C(=C/O)N=Nc1ccccc1)c1ccco1,–,–,?,15µM,–,–
CC(C)(C)OC(=O)NCCCC[C@H](NC(=O)c1[nH]cnc1C(=O)Nc1ccc(CNC(=O)OC(C)(C)C)cc1)C(=O)OC(C)(C)C,?,–,–,4.11µM,–,–
Cn1c(=O)c2c(nc(NCc3ccc4c(c3)OCO4)n2Cc2ccc(F)cc2)n(C)c1=O,–,?,?,?,10µM,?
S=C(NCC1CCCO1)NC1CCCCC1 (configuration not stated),?,–,–,–,?,–
COCCNC(=S)NNc1ccc(Cl)c(C(=O)O)c1,–,–,?,–,–,–
COc1ccccc1NCC(=O)N/N=C/c1cccnc1,–,–,–,–,–,–
O=C(NCC(c1cccs1)N1CCOCC1)C1CCN(S(=O)(=O)c2c(Cl)cccc2Cl)CC1 (configuration not stated),·,?,–,–,·,–
N#CCSc1nc2ccccc2c(=O)n1CC1CCCC1,–,–,–,–,–,–
COc1ccc(C(=O)CSC#N)cc1OC,15.8µM,–,?,?,?,–
COc1ccc(-c2cn3cc(Br)cnc3n2)cc1,–,10µM,?,–,–,13µM
C[n+]1ccn(CC(=O)c2cccs2)c1,10µM,–,–,–,–,–
Cn1nnnc1SC(C(=O)Nc1ccc(F)cc1)c1ccccc1 (configuration not stated),–,–,–,–,–,–
CCN(c1ccccc1)S(=O)(=O)c1ccc(N)c(OC)c1,–,23.1µM,11.2µM,18.4µM,–,16.4µM
COC(=O)[C@@]1(Cc2ccc(OC)cc2)[C@H]2c3cc(C(=O)N4CCCC4)n(CCc4ccc(OC)c(Br)c4)c3C[C@H]2CN1C(=O)c1ccccc1,–,18.4µM,·,·,–,?
SMILES,RORgamma inh,KB-V1 cytotox,SW480 rerep,MCF10A rerep,Gal4-VP16 FLuc,KB-3-1 cytotox
COc1ccc(-c2nc3ccccc3nc2-c2ccc(OC)cc2)cc1,–,–,?,?,–,–
Cc1ccc(/C=N/NC(=O)c2cccs2)o1,?,–,–,–,?,–
Cc1c(CN2CCC(CO)(Cc3cccc(C(F)(F)F)c3)CC2)c2ccccc2n1C,7.1µM,?,?,?,8.9µM,?
Cc1cc(C)nc(Nc2nc(C(N)Cc3ccccc3)cs2)n1 (configuration not stated),·,–,·,·,·,?
COCCNC(=O)C1(C)CCN(C(=O)c2ccc(SC(F)(F)F)cc2)C1 (configuration not stated),·,–,·,·,·,–
CCC(Sc1nnc2c(n1)[nH]c1ccccc12)C(=O)Nc1nnc(C(C)C)s1 (configuration not stated),·,–,·,·,·,–
CCN(CC)S(=O)(=O)c1ccc(N2CCOCC2)c(NC(=O)C23CC4CC(CC(Cl)(C4)C2)C3)c1,–,23.1µM,–,?,–,–
COc1ccc(NC(=O)N2CCN(S(=O)(=O)c3ccc4c(ccn4C)c3)CC2)cc1OC,·,–,·,·,·,–
CC(C)Oc1ccc(C(=O)NCC(c2ccc(N(C)C)cc2)N2CCCC2)cc1 (configuration not stated),·,–,·,·,·,–
CSC1=NC(C(Cl)(Cl)Cl)N=C(c2ccc(C)cc2)N1 (configuration not stated),?,1.3µM,?,1.8µM,–,1µM
COc1cccc(Nc2ncc3ncc(=O)n(CCc4ccccc4)c3n2)c1,–,·,·,·,–,·
Cc1ccc2c(/C=C/c3ccc(N(C)C)cc3)ccnc2c1,·,?,·,·,·,–
O=C(Nc1ccc(Oc2ccccc2)cc1)c1csc([C@H]2C[C@H](O)[C@@H](CO)O2)n1,·,–,·,·,·,–
COC(=O)[C@H]1C[C@H]2CC[C@H](O)C[C@H]2N1Cc1c(F)cccc1Cl,–,·,·,·,–,·
CCC(=O)NC(c1cccs1)c1ccc2cccnc2c1O (configuration not stated),0.501µM,?,?,–,1.12µM,–
COc1ccccc1-c1cc(C(F)(F)F)nc(S(=O)(=O)CCCC(=O)Nc2cc(Br)ccc2O)n1,·,–,·,·,·,–
COc1cccc(-c2cc(C(=O)N3CCc4ccccc4C3)[nH]n2)c1,1.12µM,–,–,–,–,–
Cc1ccc(S(=O)(=O)NCc2ccccc2)cc1C(=O)N1CCCCCCC1,·,9.2µM,?,–,·,–
CC1(C)CC(=O)C/C(=N/Nc2nc3ccccc3s2)C1,8.91µM,–,–,?,–,–
Cc1nc2cnc(N3CCN(C)CC3)nc2n(C)c1=O,–,·,·,·,–,·
Fc1ccccc1/C=N/n1cc(-c2ccccc2)[nH]c1=S,1.41µM,–,–,–,8.91µM,–
CC(C)(C)OC(=O)NC(NC(=O)OCC1c2ccccc2-c2ccccc21)C(=O)O (configuration not stated),–,·,·,·,–,·
Cc1ccc(-c2nc3c4ccccc4n(CC(=O)N4CCN(c5ccccc5F)CC4)c(=O)n3n2)cc1,·,–,·,·,·,–
COc1ccc(CCNC(=S)Nc2ccc(OC)cc2)cc1,3.5µM,–,–,–,10µM,–
CN(C)S(=O)(=O)c1ccc(C(=O)NCCOc2ccccc2)cc1,–,–,–,–,?,–
COc1ccccc1C(=O)Nc1nnc(-c2ccc3c(c2)CCCC3)o1,–,?,–,–,4µM,–
CCS(=O)(=O)N1CCc2cc(C(=O)Nc3cc(C(F)(F)F)ccc3Cl)ccc21,·,–,·,·,·,–
COc1ccc(C(=O)NCC(c2ccc(N(C)C)cc2)N2CCc3ccccc32)cc1OC (configuration not stated),·,–,·,·,·,–
OC(CNCc1ccccc1F)(c1ccc(F)cc1)c1ccc(F)cc1,7.94µM,?,–,–,?,–
